Assay outcomes as filed in PubChem.
ADAM10 inh: inhibitors of human ADAM10; O14672; recombinant ADAM10, EDANS/DABCYL FRET peptide cleavage, 3 h; inhibition, % at 7 µM; actives 0.62% (n = 370,000);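 active = inhibition above a per-campaign cutoff equal to the mean of compounds falling between control-based bounds plus 3 SD, cut at about 20% in these data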
rRNA inh HTS: inhibits bacterial ribosomal RNA function over humanized ribosomes; actives 1.6% (n = 350,000); GFP signal change (wild-type ribosome), % (test concentration not listed); E. coli WT GFP vs humanized-ribosome RFP mutants, fluorescence, 24 h; hits give low values; DMSO median 0, no signal -100; AID 720706;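 active = significant combined selectivity score with lowered wild-type GFP, culture density cut under 30%, mutant RFP and density less affected; inactive = any of these conditions unmet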
FGF22 binding: FGF22 (human) thermal shift binding | Q9HCT0 | activity (Tm shift, normalised), % at 9.99 µM | recombinant FGF22 thermal shift, SYPRO orange fluorescence; percent of sucrose octasulfate shift, DMSO zero | actives 1.5% (n = 340,000);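 active = mean Tm shift, scaled 0 neutral to 100 positive control, at about 1.3% or above, every replicate too, limit read from the data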
Target sequence (Q9HCT0 whole entry, looked up): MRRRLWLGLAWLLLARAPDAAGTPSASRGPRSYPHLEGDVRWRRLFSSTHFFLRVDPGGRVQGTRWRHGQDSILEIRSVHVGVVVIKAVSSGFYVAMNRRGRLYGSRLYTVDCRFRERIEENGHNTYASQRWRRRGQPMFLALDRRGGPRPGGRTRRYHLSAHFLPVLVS
ADAM17 inh: inhibits human ADAM17. recombinant ADAM17, EDANS/DABCYL FRET peptide cleavage. AID 720648. actives 0.83% (n = 370,000). inhibition, % at 6.95 µM. P78536;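 active = inhibition above the mean of compounds lying between control limits plus 3 SD, set per campaign, cut at about 8.5% in these data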
proKLK7 act: activators of human kallikrein-7 zymogen. activation, % at 7 µM. AID 652039. purified proKLK7, EDANS-DABCYL substrate fluorescence; 100% is mature enzyme control, 0% vehicle. actives 0.9% (n = 370,000);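 active = activation above the mean of all tested compounds plus 3 SD, computed per campaign excluding outliers beyond control limits, cut at about 13% in these data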
Target sequence (P49862 whole entry, looked up): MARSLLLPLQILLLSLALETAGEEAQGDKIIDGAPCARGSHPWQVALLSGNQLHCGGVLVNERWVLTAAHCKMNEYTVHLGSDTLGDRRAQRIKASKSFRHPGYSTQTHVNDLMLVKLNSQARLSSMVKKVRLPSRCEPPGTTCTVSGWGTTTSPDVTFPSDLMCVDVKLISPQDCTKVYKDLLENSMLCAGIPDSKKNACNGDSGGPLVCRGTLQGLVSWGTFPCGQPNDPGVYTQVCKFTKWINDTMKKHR
Numbers stand for hits. Most compounds without a hit are left out; they make up all but 3.8% or so of the library.

What do the screens show for `COc1ccc2c3c([nH]c2c1)[C@H](CO)N(C(=O)c1ccc(F)cc1)CC31CN(C(=O)CC2CC2)C1`?
rRNA inh HTS: inactive; FGF22 binding: inactive

What do the screens show for `O=C1[C@@H](Cc2ccc(F)cc2)CCn2cc(nn2)COC[C@H]2CCCN12`?
rRNA inh HTS: inactive

Results for COc1ccc(C(=O)Nc2ccc(C(=O)NCCc3ccccc3)cc2)cc1 ?
ADAM10 inh: inactive; rRNA inh HTS: inactive; FGF22 binding: 44; ADAM17 inh: inactive; proKLK7 act: inactive

Results for CCOCc1nnc(NC(=O)c2cc(C(=O)OC)cc([N+](=O)[O-])c2)s1 ?
ADAM10 inh: inactive; rRNA inh HTS: inactive; FGF22 binding: 43; ADAM17 inh: inactive; proKLK7 act: inactive

Results for C/C=C/c1cnc2c(c1)C(=O)N([C@@H](C)CO)C[C@H](C)[C@H](CN(C)S(=O)(=O)c1ccccc1)O2 ?
rRNA inh HTS: inactive; FGF22 binding: inactive

What do the screens show for `Cc1ccc([N+](=O)[O-])cc1N(CC(=O)Nc1ccc(S(=O)(=O)Nc2cccc(C(F)(F)F)c2)cc1)S(C)(=O)=O`?
ADAM10 inh: 49; ADAM17 inh: 25; proKLK7 act: inactive

How did C[C@H](CO)N1C[C@H](C)[C@H](CN(C)C(=O)Nc2ccc(F)cc2)Oc2ccc(NC(=O)c3ccncc3)cc2C1=O do in these assays?
rRNA inh HTS: inactive; FGF22 binding: inactive

How did COc1cccc(-n2nc(C(N)=O)c(O)cc2=O)c1 do in these assays?
ADAM10 inh: inactive; rRNA inh HTS: inactive; FGF22 binding: 43; ADAM17 inh: inactive; proKLK7 act: inactive

How did CO[C@H]1CN(C)C(=O)c2cc(NC(C)=O)ccc2OC[C@H](C)N(S(=O)(=O)c2cn(C)cn2)C[C@H]1C do in these assays?
rRNA inh HTS: inactive; FGF22 binding: inactive

What do the screens show for `COc1ccc(-c2cc(C(=O)Nc3ccccc3N3CCOCC3)c3ccccc3n2)cc1OC`?
ADAM10 inh: inactive; rRNA inh HTS: inactive; FGF22 binding: 2.3; ADAM17 inh: inactive; proKLK7 act: inactive

Results for O=C(Nc1ccccn1)c1ccccc1 ?
ADAM10 inh: inactive; FGF22 binding: inactive; ADAM17 inh: inactive; proKLK7 act: inactive

How did CC(=O)Oc1ccc(-c2csc(Nc3ccc(Cl)cn3)n2)cc1 do in these assays?
ADAM10 inh: inactive; rRNA inh HTS: inactive; FGF22 binding: inactive; ADAM17 inh: inactive; proKLK7 act: inactive

How did COc1ccc(-c2c[n+]3c(n2-c2ccccc2)SCC3)cc1 do in these assays?
ADAM10 inh: inactive; rRNA inh HTS: inactive; FGF22 binding: inactive; ADAM17 inh: inactive; proKLK7 act: inactive

Results for Cc1ccc(CN2C(=O)c3ccccc3C2C(=O)NCc2cccnc2)cc1 (centres undefined) ?
ADAM10 inh: inactive; rRNA inh HTS: inactive; FGF22 binding: inactive; ADAM17 inh: inactive; proKLK7 act: inactive

How did Cc1cc(C)n(-c2nc(NCCN(C)C)c3c4c(sc3n2)COC(C)(C)C4)n1 do in these assays?
ADAM10 inh: inactive; rRNA inh HTS: -32.0; FGF22 binding: inactive; ADAM17 inh: inactive; proKLK7 act: inactive

How did CC=Cc1ccc2n(c1=O)C[C@H]1[C@H](CO)[C@@H](C(=O)N[C@@H](C)c3ccccc3)[C@@H]2N1CC (mixture of isomers) do in these assays?
rRNA inh HTS: inactive; FGF22 binding: inactive

What do the screens show for `COc1ccc(CNC(=O)CSc2nc(C)cs2)cc1`?
ADAM10 inh: inactive; rRNA inh HTS: inactive; FGF22 binding: 43.3; ADAM17 inh: inactive; proKLK7 act: inactive

Results for C[C@@H]1CN([C@@H](C)CO)C(=O)c2cc(-c3ccncc3)cnc2O[C@H]1CN(C)C(=O)Nc1ccc2c(c1)OCO2 ?
rRNA inh HTS: inactive; FGF22 binding: inactive

What do the screens show for `COc1ccc(-c2cnc3nc(/N=C/N(C)C)nn3c2/N=C/N(C)C)cc1`?
ADAM10 inh: inactive; rRNA inh HTS: inactive; FGF22 binding: 43.0; ADAM17 inh: inactive; proKLK7 act: inactive

How did CCOC(=O)C1CCCN(C(=O)/C=C/c2cc(OC)c(OC)c(OC)c2)C1 (centres undefined) do in these assays?
ADAM10 inh: inactive; rRNA inh HTS: inactive; FGF22 binding: 44; ADAM17 inh: inactive; proKLK7 act: inactive

Results for Cc1cc(/C=C2/C(=O)N(C)C(=S)N2C)ccc1N1CCCC1 ?
ADAM10 inh: inactive; rRNA inh HTS: inactive; FGF22 binding: 43; ADAM17 inh: inactive; proKLK7 act: inactive

How did Cc1nc2cc(NC(=O)CCS(=O)(=O)c3ccccc3)ccc2s1 do in these assays?
ADAM10 inh: inactive; rRNA inh HTS: inactive; FGF22 binding: 44; ADAM17 inh: inactive; proKLK7 act: inactive
